Data: PubChem BioAssay (EPA / NIEHS)
Results filed as inconclusive are left out. A structure can be active in one record and inactive in another. Active and inactive are the calls of the source. Rule for the calls: active = hit-call score of the fitted dose curve at least 0.9, where 1 is the maximum; inconclusive = response in the unintended direction; inactive = score below 0.9.

Assay: Tanguay_ZF_120hpf_TR_legacy: (Legacy) Oregon State University Tanguay Lab 120 Hour Post-fertilization zebrafish Assay for Touch Response (AID 2283667)
Procedure: Tanguay_ZF_120hpf_legacy is a whole embryo, multiplexed endpoint assay using zebrafish larvae exposed for 120 hours post fertilization on a 96-well plate.Tanguay_ZF_120hpf_TR_legacy is one of one assay component(s) measured or calculated from the Tanguay_ZF_120hpf_legacy assay. It is designed to make measurements of zebrafish development as detected with brightfield microscopy of developing zebrafish embryos.Data from the assay component Tanguay_ZF_120hpf_TR_legacy was analyzed into 1 assay endpoints. This assay endpoint, Tanguay_ZF_120hpf_TR_legacy, was analyzed in the positive analysis fitting direction relative to DMSO as the negative control and baseline of activity. Using a type of morphology reporter, gain-of-signal activity can be used to understand changes in developmentals as they relate to the whole embryo. To generalize the intended target to other relatable targets, this assay endpoint is annotated to the zebrafish development intended target family, where the subfamily is embryonic functional response.
Zebrafish husbandry: Tropical 5D wild-type adult zebrafish were housed in at an approximate density of 1000 per 100 gallon tank at the Sinnhuber Aquatic Research Laboratory, Oregon State University, Corvallis, OR. Each tank was kept at standard laboratory conditions of 28C on a 14-h light/10-h dark photoperiod in fish water consisting of reverse osmosis water supplemented with a commercially available salt (Instant Ocean). Spawning funnels were placed into the tanks the night prior, and embryos were collected and staged. […] Ten microliters of each row of dilution plate 2 was added to 2 exposure plates. The final DMSO concentration used was 0.64% (vol/vol). Thirty-two embryos were also exposed to 5uM trimethyltin chloride (positive control). Plates were sealed to prevent evaporation and foil covered to reduce light exposure and kept in a 28C incubator. Embryos were statically exposed until 120 hpf. At 24 hpf, embryos were assessed for photomotor response using a custom photomotor response analysis tool (PRAT) and for developmental toxicity endpoints (MO24: mortality at 24 hpf, DP: developmental progression, SM: spontaneous movement, and NC: notochord distortion). At 120 hpf, locomotor activity was measured using Viewpoint Zebralab and assessed for 18 endpoints. Zebrafish acquisition and analysis program (ZAAP), a custom program designed to inventory, acquire, and manage zebrafish data, was used to collect developmental endpoints as either present or absent (i.e., binary responses were recorded). If mortality occurred for an embryo (at either 24 or 120 hpf), the non-mortality endpoints were not measured.

Row | SMILES | outcome | AC50
1 | CC(C)C1(C)N=C(c2nc3ccccc3cc2C(=O)O)NC1=O (stereo not given) | inactive | –
2 | COC(=O)C(C)Oc1ccc(Oc2ccc(Cl)cc2Cl)cc1 (stereo not given) | inactive | –
3 | N#Cc1cc(Br)c(O)c(Br)c1 | inactive | –
4 | COC(=O)N(OC)c1ccccc1COc1ccn(-c2ccc(Cl)cc2)n1 | inactive | –
5 | C=CCC1=C(C)[C@@H](OC(=O)[C@@H]2[C@@H](C=C(C)C)C2(C)C)CC1=O | inactive | –
6 | C=CCC1=C(C)C(OC(=O)C2C(C=C(C)C)C2(C)C)CC1=O (stereo not given) | inactive | –
7 | CON(C)C(=O)Nc1ccc(Cl)c(Cl)c1 | inactive | –
8 | C#CCOS(=O)OC1CCCCC1Oc1ccc(C(C)(C)C)cc1 (stereo not given) | inactive | –
9 | O=C(O)COc1nc(Cl)c(Cl)cc1Cl | inactive | –
10 | CNC(=O)ON=CC(C)(C)SC | – | 21 µM (active)
11 | CCOP(=S)(OCC)SCn1c(=O)oc2cc(Cl)ccc21 | inactive | –
12 | CS/C(C)=N/OC(=O)N(C)SN(C)C(=O)O/N=C(\C)SC | inactive | –
13 | CO/C=C(/C(=O)OC)c1ccccc1Oc1cc(Oc2ccccc2C#N)ncn1 | inactive | 4.04 µM (active)
14 | COc1ccc(C(c2ccc(OC)cc2)C(Cl)(Cl)Cl)cc1 | inactive | –
15 | CC1=C(C(=O)Nc2ccccc2)SCCO1 | inactive | –
16 | OC(c1ccc(Cl)cc1)(c1cncnc1)c1ccccc1Cl (stereo not given) | inactive | –
17 | Cc1c(F)c(F)c(COC(=O)C2C(/C=C(\Cl)C(F)(F)F)C2(C)C)c(F)c1F (stereo not given) | – | 3.23 µM (active)
18 | Oc1ccccc1-c1ccccc1 | inactive | –
19 | O=C(Nc1ccccc1)Nc1ccnc(Cl)c1 | inactive | –
20 | Cc1ccc(-c2c(Cl)nc(C#N)n2S(=O)(=O)N(C)C)cc1 | inactive | –

Row | SMILES | outcome | AC50
21 | CCNc1nc(Cl)nc(NCC)n1 | inactive | –
22 | COP(=S)(OC)Oc1nc(Cl)c(Cl)cc1Cl | – | 97.7 µM (active)
23 | CCCCOC(=O)c1ccccc1C(=O)OCCCC | inactive | –
24 | CN(C)C(=S)SSC(=S)N(C)C | – | 3.26 µM (active)
25 | CCOC(=O)CC(SP(=S)(OC)OC)C(=O)OCC (stereo not given) | – | 26.5 µM (active)
26 | COC(=O)c1ccccc1C(=O)OC | inactive | –
27 | N#CC(CCc1ccc(Cl)cc1)(Cn1cncn1)c1ccccc1 (stereo not given) | inactive | –
28 | COC(=O)C=C(C)OP(=O)(OC)OC | inactive | –
29 | CCCC1COC(Cn2cncn2)(c2ccc(Cl)cc2Cl)O1 (stereo not given) | – | 9.51 µM (active)
30 | CCCCNC(=O)OCC#CI | inactive | –
31 | CCc1nn(C)c(C(=O)NCc2ccc(C(C)(C)C)cc2)c1Cl | inactive | –
32 | C=CC1(C)OC(=O)N(c2cc(Cl)cc(Cl)c2)C1=O (stereo not given) | inactive | –
33 | CCCCNC(=O)n1c(NC(=O)OC)nc2ccccc21 | – | 19.2 µM (active)
34 | CCON=C(CC)C1=C(O)CC(c2c(C)cc(C)cc2C)CC1=O (stereo not given) | inactive | –
35 | CCOC(=O)C(Cl)Cc1cc(-n2nc(C)n(C(F)F)c2=O)c(F)cc1Cl (stereo not given) | – | 17 µM (active)
36 | N#Cc1nn(-c2c(Cl)cc(C(F)(F)F)cc2Cl)c(N)c1S(=O)C(F)(F)F (stereo not given) | inactive | –
37 | CC(C)Oc1cc(-n2nc(C(C)(C)C)oc2=O)c(Cl)cc1Cl | inactive | –
38 | COc1nc(NC(C)C)nc(NC(C)C)n1 | inactive | –
39 | CCOc1cc(Oc2ccc(C(F)(F)F)cc2Cl)ccc1[N+](=O)[O-] | inactive | –
